Measured values: PubChem BioAssay (Tox21)
Results filed as inconclusive are left out. Values without a mark were called inactive. Calls of active or inactive are those of the source. The call rests on the fitted dose curve; in most records, active means well fitted activation curve with a large enough effect in the repeat runs; inconclusive means weak or mixed curves, or effect the other way; inactive means no such curve, though single readings can be large or run the other way.

assay: qHTS assay to identify small molecule agonists of the retinoic acid receptor (RAR) signaling pathway (AID 1159553); conditions: C3RL4 RARE luciferase reporter, agonist, 6 h; series mostly up to 73.3 µM; activation: at the top concentration
Description: National Center for Advancing Translational Sciences [NCATS] NIH Chemical Genomics Center [NCGC] U.S. Environmental Protection Agency [EPA] National Institutes of Environmental Health Sciences [NIEHS] National Toxicology Program [NTP] Assay overview: All-trans Retinoic acid (atRA) is the potent natural metabolite of retinol and plays an important role in normal embryonic development and maintenance of cellular phenotype in adult animals. atRA is the activating ligand for the retinoic acid receptors (RARs) which form heterodimers with retinoid X receptors (RXRs) on the retinoic acid response element (RARE). Through activation of the RAR/RXRs nuclear receptors, atRA regulates the transcription of a large number of protein-coding genes and regulatory RNAs. Intracellular levels of atRA are controlled by the retinol signaling pathway (RSP) that regulates the biosynthesis and catabolism of atRA to maintain physiological levels. Chemicals that interfere with the RSP can cause abnormal intracellular levels of atRA and therefore are potential developmental toxicants. To assess compounds for the potential adverse effect on embryonic development through interfering with retinol signaling, a cell-based RARE luciferase reporter gene assay was used. C3RL4 cell line (OARSA/CFSAN/FDA, Laurel, MD) was used to screen Tox21 10K compound library for identifying activators of the RSP.
Assay Protocol Summary: C3RL4 cells were seeded at 1,000/well in 5 uL of assay medium into white solid 1,536-well tissue culture plates (Greiner Bio-One North America Inc. Monroe, NC) using a Multidrop Combi (Thermo Scientific, Waltham, MA) dispenser. After incubation at 37 C and 5% CO2 for an overnight, 23 nL of compounds dissolved in DMSO, positive control or DMSO only were transferred by a Pintool station (Kalypsys, San Diego, CA). After 6 hr incubation at 37 C and 5% CO2, 5 uL of Amplite Luciferase reagent (AAT Bioquest Inc. Sunnyvale, CA) was added to each assay plate using a Flying Reagent Dispenser (FRD) (Aurora Discovery, San Diego, CA). Luminescence was quantified on a ViewLux plate reader (PerkinElmer, Waltham, MA) after 30 min incubation at room temperature.
On the % scale 0 is the no-effect control and ±100 the full control effect; potency means the concentration at half of the fitted maximal effect.

SMILES | activation | Potency
C/C(=C(\CCOP(=O)(O)O)SC(=O)c1ccccc1)N(C=O)Cc1cnc(C)nc1N | 0.351% [at 8.36 µM] | –
CCCCC/C=C\C/C=C\CCCCCCCC(=O)NC(C)c1ccccc1 (stereo not given) | 0.541% | –
C[N+](C)(C)CCOC(=O)CCC(=O)OCC[N+](C)(C)C | 2.01% | –
CN1C[C@H]2c3ccccc3Oc3ccc(Cl)cc3[C@@H]2C1 | -11.1% | –
Cc1c(N)cccc1[N+](=O)[O-] | 2.33% [at 94.8 µM] | –
OCCN1CCN(CCCN2c3ccccc3C=Cc3ccccc32)CC1 | -6.84% | –
NC(N)=NCCC[C@H](N)C(=O)O | 0.0873% [at 8.36 µM] | –
COc1cccc(N(C)C(=S)Oc2ccc3c(c2)CCCC3)n1 | 1.32% | –
Cc1ccc(C(C)OC(=O)C2(C)CCC(C(=O)O)C2(C)C)cc1 (stereo not given) | 0.158% | –
NS(=O)(=O)c1ccc(N2CCCCS2(=O)=O)cc1 | 2.44% | –
Brc1c2ccccc2cc2ccccc12 | 3.45% [at 94.8 µM] | –
O=C1[C@H]2CCCC[C@H]2C(=O)N1CCCCN1CCN(c2nsc3ccccc23)CC1 | -0.5% | –
CC(C)=CCC/C(C)=C/CC/C(C)=C/CO | 4.02% | –
CCCCc1ncc(/C=C(\Cc2cccs2)C(=O)O)n1Cc1ccc(C(=O)O)cc1 | 2.09% | –
COc1cc2c(cc1OC)C(C(C(=O)N(CCc1ccc(OC)c(OC)c1OC)CCc1ccc(OC)c(OC)c1OC)c1ccccc1)=NCC2 (stereo not given) | -2.96% | –
C=C1[C@H]2CC[C@@H]3[C@H]2C(C)(C)CCC[C@]13C | -0.981% | –
CC(C)(C)Cl | 0.067% [at 94.8 µM] | –
CC(C)O.CC(C)O.CCOC(=O)/C=C(\C)O.CCOC(=O)/C=C(\C)O.[Ti] | 2.01% | –
CNC(=O)CN(CCN(CCN(CC(=O)[O-])CC(=O)NC)CC(=O)[O-])CC(=O)[O-].O.[Gd+3] | -3.21% | –
CN(C)CCCN1c2ccccc2Sc2ccccc21 | -10.6% | –

SMILES | activation | Potency
CCCCCCCCO[C@@H]1O[C@H](CO)[C@@H](O)[C@H](O)[C@H]1O | 0.746% | –
COC(C)OC | -3.1% | –
C[Si](C)(CCCN)O[Si](C)(C)CCCN | 9.46% | –
CCCCCCCC/C=C\CCCCCCCC(=O)OCC | 4.62% | –
Cc1[nH]c(C)c(Cl)c(=O)c1Cl | 0.25% [at 34.3 µM] | –
CCCCCCCCCCCc1ccccc1 | -0.283% | –
CCN(CC)CCOC(=O)C(Cc1cccc2ccccc12)CC1CCCO1 (stereo not given) | -7.42% | –
CC1CCC(=O)C1=O (stereo not given) | 4.22% [at 94.8 µM] | –
NC(=O)C(c1ccccc1)(c1ccccc1)[C@@H]1CCN(CCc2ccc3c(c2)CCO3)C1 | -14.9% | –
C=CC1CC2C=CC1C2 (stereo not given) | 0.518% | –
CCO[C@H](Cc1ccc(OCCc2ccc(OS(C)(=O)=O)cc2)cc1)C(=O)O | 3.15% | –
O=C(OCCc1ccccc1)c1ccccc1 | – | 0.386 µM (active)
CC(=O)[O][Al] | -0.846% [at 94.8 µM] | –
CCC(C)O (stereo not given) | 0.0027% [at 94.8 µM] | –
CCO[Si](CCCCl)(OCC)OCC | -0.008% | –
Cc1oc(-c2ccccc2)nc1CCOc1cccc2c1ccn2CCC(=O)O | -1.71% | –
O=C(NCC1CN(c2ccc(N3CCOCC3=O)cc2)C(=O)O1)c1ccc(Cl)s1 (stereo not given) | -1.29% | –
Cc1ccc(C(=O)Oc2ccc(C(O)CNC(C)(C)C)cc2OC(=O)c2ccc(C)cc2)cc1 (stereo not given) | -3.97% | –
CN(C)c1ccc(CCO)cc1 | 5.61% | –
O=C(O)C1(C(=O)O)CCC1.[NH2-].[NH2-].[Pt+2] | 0.529% | –
